Measurements: PubChem BioAssay (NCI)
Compounds without any hit were thinned out: in the full panel of roughly 83,000, 20% have a hit.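 Negative percent growth values reflect cell death: -40 means 40% of the cells present at the start died, and -100 means all died.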 Values without a mark were called inactive. Active and inactive are the calls of the source. The calls were made as follows: active = growth percent below 10; inactive = the rest.

What follows are compounds tested on T-47D breast (assay: NCI-60 one-dose screen, 48 h (100 = growth as untreated, 0 = no growth, -100 = all killed)). Conditions: 10 µM unless noted.
Work on `Clc1ccc2c(c1)-n1cccc1C(c1ccc3ccccc3c1)=NC2` yielded a growth of 76.5%.
Work on `O=C(C(=O)c1cccnc1)c1cccnc1` yielded a growth of 170%.
For `NC(=O)Nc1ccc2ncnc(Nc3cccc(O)c3)c2c1`, the growth was 76.6%.
With `COc1ccc(C2C3CCc4ccccc4C3=NN2C(=O)c2cc(OC)c(OC)c(OC)c2)cc1O` (configuration not stated) the growth was 87%.
`O=C(Nc1ccc(Oc2ccc(Nc3nc4ccccc4s3)cc2)cc1)Nc1ccc(Cl)c(C(F)(F)F)c1` was tested, and the growth was 3.71% (active).
`CC(C)(C)CC(C)(C)NCc1cc(C(C)(C)C)cc(CNC(C)(C)CC(C)(C)C)c1O` was tested, and the growth was 14.5%.
In the case of `CCOC(C)(c1ccc(Cl)cc1)C1CCNCC1` (configuration not stated), the growth is reported as 91.7%.
In the case of `CCCc1n(Cc2ccc3ccccc3n2)cc[n+]1Cc1ccc2ccccc2c1`, the growth is reported as -2.95% (active).
`C=CCn1c(SCC(=O)Nc2ccc(C(=O)/C=C/c3ccc(Cl)cc3)cc2)nnc1-c1ccc(Cl)cc1` gave a growth of 76%.
With `C=C1NC(=O)C(C(C)CC)NC(=O)C2CSCC(NC(=O)CCC(=O)O)C(=O)NC(Cc3ccccc3)C(=O)NC(C)C(=O)NC(CC(C)CC)C(=O)NC(C(=O)NC(Cc3ccccc3)C(=O)N3CCCC3C(=O)N2)C(C)OC(=O)C(CO)NC(=O)C(C(O)COC)N(C)C(=O)C(C(C)C)NC(=O)C(CC(C)CC)NC1=O` (configuration not stated) the growth was 60.2% [6 µM].
`OC(c1cc2cc(Cl)ccc2c2cc(C(F)(F)F)ccc12)C1CCCCN1` (configuration not stated) was tested, and the growth was -82.1% (active).
In the case of `CCOC(=O)NNc1cccc(Cl)c1`, the growth is reported as 119%.
`Cc1nc2ccc(Nc3nc(N4CCOCC4)nc(N4CCN(C)CC4)n3)cc2n1Cc1ccccc1` showed a growth of 91.9%.
`F` gave a growth of 18.2% [6.87 mM].
`CCCc1cc2c(cc1CN(Cc1cc3c(cc1CCC)OCO3)C(=N)OCC)OCO2` was tested, and the growth was 84.7%.
With `OC(c1cc2c(Cl)cc(Cl)cc2c2cc(C(F)(F)F)ccc12)C1CCCCN1` (configuration not stated) the growth was -78.5% (active).
For `COc1ccc(-n2nc(C(=O)NCC(=O)Nc3nc4cc(OC)ccc4s3)c3ccccc3c2=O)cc1`, the growth was 17%.
`CCCCn1c(-c2ccc(F)cc2)nc2cc(OC)c(OC)cc2c1=O` showed a growth of 89.1%.
`COc1ccc(-c2cn(-c3cccc(C(=O)/C=C/c4ccc(O)c(OC)c4)c3)c(=O)[nH]2)cc1` showed a growth of 32.1%.
`CCC1CCc2nc3sc(C(=O)Nc4cccc(F)c4)c(N)c3cc2C1` (configuration not stated) showed a growth of 89.9%.
`Cc1ccc(Nc2nc(NCCO)c3ccccc3n2)cc1C` showed a growth of 55.9%.
In the case of `COc1ccc2c(c1)CCCC21C(=O)Nc2ccccc21` (configuration not stated), the growth is reported as 85.2%.

Each compound was assayed on BT-549 breast in the same assay as above. Conditions: 10 µM unless noted.
`NS(=O)(=O)c1ccc(N2N=C(c3cccs3)CC2c2ccccc2O)cc1` (configuration not stated) was tested, and the growth was -15.4% (active).
`CC(=O)Nc1nonc1-c1nc2ccccc2n1Cc1ccc(C(C)(C)C)cc1` showed a growth of 93.2%.
For `Cc1nn(-c2ccc(Cl)cc2)c(=O)n1CCN1CCOCC1`, the growth was 61.5%.
With `SCc1ccc(CS)cc1` the growth was 92.3%.
Work on `Fc1cc(-c2nnc3sc(-c4ccc(Cl)cc4)nn23)c(Cl)cc1Cl` yielded a growth of 106%.
Work on `CN(C)c1ccc(/C=C(\C#N)c2nc3ccccc3n2C)cc1` yielded a growth of 39.7%.
Work on `N[C@@H](CO)C(=O)O` yielded a growth of 104%.
Work on `COc1cc2c(cc1C)NC(=O)/C2=C\c1c[nH]c2ccccc12` yielded a growth of 94.6%.
`NC(=O)Nc1ccc2ncnc(Nc3cccc(O)c3)c2c1` was tested, and the growth was 108%.
For `COc1ccc(C2C3CCc4ccccc4C3=NN2C(=O)c2cc(OC)c(OC)c(OC)c2)cc1O` (configuration not stated), the growth was 89%.
For `CCOC(C)(c1ccc(Cl)cc1)C1CCNCC1` (configuration not stated), the growth was 99.5%.
For `CCCc1n(Cc2ccc3ccccc3n2)cc[n+]1Cc1ccc2ccccc2c1`, the growth was -3.95% (active).
With `C=C1NC(=O)C(C(C)CC)NC(=O)C2CSCC(NC(=O)CCC(=O)O)C(=O)NC(Cc3ccccc3)C(=O)NC(C)C(=O)NC(CC(C)CC)C(=O)NC(C(=O)NC(Cc3ccccc3)C(=O)N3CCCC3C(=O)N2)C(C)OC(=O)C(CO)NC(=O)C(C(O)COC)N(C)C(=O)C(C(C)C)NC(=O)C(CC(C)CC)NC1=O` (configuration not stated) the growth was 7.87% [6 µM] (active).
In the case of `F`, the growth is reported as 5.2% [6.87 mM] (active).
In the case of `CCCc1cc2c(cc1CN(Cc1cc3c(cc1CCC)OCO3)C(=N)OCC)OCO2`, the growth is reported as 80.4%.
`COc1ccc(-n2nc(C(=O)NCC(=O)Nc3nc4cc(OC)ccc4s3)c3ccccc3c2=O)cc1` was tested, and the growth was -23.4% (active).
For `COc1ccc(-c2cn(-c3cccc(C(=O)/C=C/c4ccc(O)c(OC)c4)c3)c(=O)[nH]2)cc1`, the growth was 4.04% (active).
`CCC1CCc2nc3sc(C(=O)Nc4cccc(F)c4)c(N)c3cc2C1` (configuration not stated) gave a growth of 88.1%.

The compounds below were run on MDA-MB-435 melanoma in the same assay as above. Conditions: 10 µM unless noted.
With `NS(=O)(=O)c1ccc(N2N=C(c3cccs3)CC2c2ccccc2O)cc1` (configuration not stated) the growth was -41.1% (active).
In the case of `N#Cc1ccc(NC(=O)Nc2nc3ccc(OC(F)(F)F)cc3s2)cc1`, the growth is reported as -25.6% (active).
`CC(=O)Nc1nonc1-c1nc2ccccc2n1Cc1ccc(C(C)(C)C)cc1` gave a growth of 86%.
For `Cc1nn(-c2ccc(Cl)cc2)c(=O)n1CCN1CCOCC1`, the growth was 84.9%.
`O=C(O)Cn1ccc2ccccc21` gave a growth of 108%.
In the case of `SCc1ccc(CS)cc1`, the growth is reported as 111%.
Compound `Oc1ccc(-c2cnc(-c3ccccc3)[nH]2)c(O)c1` has a growth of 110%.
With `CCCOC(=O)C1c2cc3c(cc2CC(C)C1C(=O)OCCC)OCO3` (configuration not stated) the growth was 104%.
`[Ag].[Ag].[NH-]S(=O)(=O)c1ccc(N=Nc2cc(N=Nc3ccc(S([NH-])(=O)=O)cc3)c3c(NC(=O)C(Cl)Cl)cccc3c2OC(=O)C(Cl)Cl)cc1.[c-]1nccs1.[c-]1nccs1` was tested, and the growth was 87.2%.
In the case of `CN(C)c1ccc(/C=C(\C#N)c2nc3ccccc3n2C)cc1`, the growth is reported as -26.2% (active).
`CCc1ccc(Nc2cc(C)c3ccc(O)cc3n2)cc1` gave a growth of 28.5%.
`Fc1ccc(-c2nnc(N3CCOCC3)c3ccccc23)cc1` was tested, and the growth was 86.6%.
In the case of `N[C@@H](CO)C(=O)O`, the growth is reported as 97.4%.
`COc1ccc2nc(C)cc(Nc3ccccc3O)c2c1` gave a growth of 64.4%.
With `COc1cc2c(cc1C)NC(=O)/C2=C\c1c[nH]c2ccccc12` the growth was 68.8%.
`Clc1ccc2c(c1)-n1cccc1C(c1ccc3ccccc3c1)=NC2` showed a growth of 50.4%.
`O=C(C(=O)c1cccnc1)c1cccnc1` gave a growth of 119%.
For `NC(=O)Nc1ccc2ncnc(Nc3cccc(O)c3)c2c1`, the growth was 101%.
`COc1ccc(C2C3CCc4ccccc4C3=NN2C(=O)c2cc(OC)c(OC)c(OC)c2)cc1O` (configuration not stated) showed a growth of 96.2%.
In the case of `O=C(Nc1ccc(Oc2ccc(Nc3nc4ccccc4s3)cc2)cc1)Nc1ccc(Cl)c(C(F)(F)F)c1`, the growth is reported as 0.432% (active).
Compound `CC(C)(C)CC(C)(C)NCc1cc(C(C)(C)C)cc(CNC(C)(C)CC(C)(C)C)c1O` has a growth of 81.5%.
Work on `CCOC(C)(c1ccc(Cl)cc1)C1CCNCC1` (configuration not stated) yielded a growth of 109%.
`CCCc1n(Cc2ccc3ccccc3n2)cc[n+]1Cc1ccc2ccccc2c1` was tested, and the growth was -6.36% (active).
Work on `C=CCn1c(SCC(=O)Nc2ccc(C(=O)/C=C/c3ccc(Cl)cc3)cc2)nnc1-c1ccc(Cl)cc1` yielded a growth of 96.7%.
`C=C1NC(=O)C(C(C)CC)NC(=O)C2CSCC(NC(=O)CCC(=O)O)C(=O)NC(Cc3ccccc3)C(=O)NC(C)C(=O)NC(CC(C)CC)C(=O)NC(C(=O)NC(Cc3ccccc3)C(=O)N3CCCC3C(=O)N2)C(C)OC(=O)C(CO)NC(=O)C(C(O)COC)N(C)C(=O)C(C(C)C)NC(=O)C(CC(C)CC)NC1=O` (configuration not stated) was tested, and the growth was -34.8% [6 µM] (active).
In the case of `OC(c1cc2cc(Cl)ccc2c2cc(C(F)(F)F)ccc12)C1CCCCN1` (configuration not stated), the growth is reported as -66.1% (active).
In the case of `CCOC(=O)NNc1cccc(Cl)c1`, the growth is reported as 107%.
`Cc1nc2ccc(Nc3nc(N4CCOCC4)nc(N4CCN(C)CC4)n3)cc2n1Cc1ccccc1` gave a growth of 91%.
`F` was tested, and the growth was -26.3% [6.87 mM] (active).
`CCCc1cc2c(cc1CN(Cc1cc3c(cc1CCC)OCO3)C(=N)OCC)OCO2` gave a growth of 103%.
In the case of `OC(c1cc2c(Cl)cc(Cl)cc2c2cc(C(F)(F)F)ccc12)C1CCCCN1` (configuration not stated), the growth is reported as -65.5% (active).
`COc1ccc(-n2nc(C(=O)NCC(=O)Nc3nc4cc(OC)ccc4s3)c3ccccc3c2=O)cc1` gave a growth of 42.5%.
`CCCCn1c(-c2ccc(F)cc2)nc2cc(OC)c(OC)cc2c1=O` was tested, and the growth was 101%.
With `COc1ccc(-c2cn(-c3cccc(C(=O)/C=C/c4ccc(O)c(OC)c4)c3)c(=O)[nH]2)cc1` the growth was 20.5%.
In the case of `CCC1CCc2nc3sc(C(=O)Nc4cccc(F)c4)c(N)c3cc2C1` (configuration not stated), the growth is reported as -12.6% (active).
With `Cc1ccc(Nc2nc(NCCO)c3ccccc3n2)cc1C` the growth was -35.8% (active).
`COc1ccc2c(c1)CCCC21C(=O)Nc2ccccc21` (configuration not stated) showed a growth of 101%.
